About 83,000 compounds went through this panel and 20% of them were active in at least one assay; those are over-represented in the sample as a whole.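 Percent growth is the endpoint: 0 to 100 indicates growth inhibition (40 means 60% inhibition), 0 means no net growth, and negative values indicate cell death.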 Unmarked numbers belong to inactive results. The source made the active and inactive calls. Rule for the calls: active = growth percent below 10; inactive = the rest.
How the values were obtained:
Experiment in all cases: NCI-60 one-dose screen, 48 h (100 = growth as untreated, 0 = no growth, -100 = all killed)
Settings in all cases: 10 µM unless noted
[1] = tested on: SK-MEL-2 melanoma
[2] = tested on: EKVX NSCLC
[3] = tested on: SN12C renal
[4] = tested on: UO-31 renal
[5] = tested on: TK-10 renal
[6] = tested on: ACHN renal
[7] = tested on: CAKI-1 renal
[8] = tested on: A498 renal
[9] = tested on: CCRF-CEM leukemia
[10] = tested on: MOLT-4 leukemia

SMILES | growth [1] | growth [2] | growth [3] | growth [4] | growth [5] | growth [6] | growth [7] | growth [8] | growth [9] | growth [10]
Cc1cc2c([nH]1)CSc1cc(S(=O)(=O)c3ccccc3)c(=O)[nH]c1-2 | 30.5% [100 µM] | 21.1% [100 µM] | 23.8% [100 µM] | 35.4% [100 µM] | 26.5% [100 µM] | 23.5% [100 µM] | 6.96% [100 µM] (active) | 51.7% [100 µM] | 19.3% [100 µM] | 32.7% [100 µM]
C=CC(=O)NCc1ccc(Nc2nccc(-c3ccc(N4CCCC4)c(C#N)c3)n2)cc1 | 35.8% | 62.8% | 41.3% | 17.5% | 37.3% | 20.4% | -1.86% (active) | 54% | 49.1% | 20%
CC1=Nc2cnc(Nc3ccc(OCCN4CCCC4)cc3)nc2Nc2ccccc21 | 55.9% | 75.1% | 61.1% | 17.3% | 63.6% | 28.7% | 20.9% | -7.76% (active) | 86.3% | 34.5%
COc1ccc(-c2ccc3cnc4sc(-c5ccc(OC)cc5)nc4c3n2)cc1 | 96.2% | 68.6% | 103% | 61.7% | 142% | 89.8% | 96% | 63.4% | 102% | 85.9%
CS(=O)(=O)Nc1cc(-c2ccc3ncnc(Nc4c(Cl)ccc5c4OCO5)c3c2)cnc1Cl | -65.7% (active) | -34.1% (active) | 9.89% (active) | -71.4% (active) | -59.4% (active) | 11.7% | -30.4% (active) | -65.3% (active) | 11.9% | -15.1% (active)
Cc1nnc(NC(=O)c2nc(S(=O)(=O)Cc3ccc(F)cc3)ncc2Cl)s1 | 89.5% | 90.5% | 64.7% | 73.6% | 79% | 96.5% | -86.3% (active) | 115% | -43.3% (active) | 11.3%
CCn1c(=S)sc2c(Nc3ccc(F)cc3)nc(-c3cccnc3)nc21 | 63.1% | 80.5% | 84.1% | 78.5% | 58.2% | 40.7% | 55.1% | 93.7% | 102% | 93.7%
COC(=O)c1c2c(c[n+]([O-])c1C)C(=O)C(NCc1ccccc1)=CC2=O | -44.4% (active) | -45.1% (active) | -78.9% (active) | -14.8% (active) | 39% | -18.4% (active) | 3.84% (active) | -4.89% (active) | 2.92% (active) | -29.4% (active)
CCOC(=O)c1c(NC(=O)c2ccc(C(C)C)cc2)sc2c(CN(C)C)c(O)ccc12 | 88.3% | 97.1% | 82% | 70.5% | 107% | 37.8% | 75.7% | 41.5% | 8.75% (active) | -21% (active)
COc1ccc(/C(C)=C(/c2ccc(OCCCN(C)C)cc2)c2ccc(OC(=O)Cc3ccccc3)cc2)cc1 | 91% | 65.8% | 82.4% | 53.4% | 95.2% | 87.2% | 92.9% | 83.1% | 65% | 47.5%
COc1ccc(C(=O)Nc2cccc(C3CC(=O)c4c(cc(OC)c(OC)c4OC)O3)c2)cc1 (centres undefined) | -11.9% (active) | 45% | 31.2% | 33.7% | 40.3% | 40.8% | 33.3% | -2.96% (active) | 9.44% (active) | 14.3%
CCOC(=O)c1c(C)c2c(n1C)CSc1cc(C(=O)c3ccccc3)c(=O)[nH]c1-2 | 122% [100 µM] | 71.8% [100 µM] | 103% [100 µM] | 84.7% [100 µM] | 103% [100 µM] | 84.9% [100 µM] | 66% [100 µM] | 87.7% [100 µM] | 106% [100 µM] | 87.3% [100 µM]
Nc1ncnc2c1N=C(c1ccc(Cl)cc1)CC(c1ccc3c(c1)OCO3)N2 (centres undefined) | 52% | 94.6% | 97.2% | 80.5% | 111% | 87.6% | 84.1% | 99.5% | -54.1% (active) | 71.5%
CN(C)C1CCN(Cc2ccc(NC(=O)c3cncc(C#Cc4cnc(N)c5ncccc45)c3)cc2C(F)(F)F)CC1 | 79.9% | 93.5% | 93.1% | 89.3% | 128% | -90.9% (active) | 78.4% | 85.2% | 4.13% (active) | 24.7%
O=C(CN1C(=O)CCC1=O)Nc1ncc(Cc2ccc(F)cc2)s1 | 100% | 92.6% | 98.8% | 76% | 101% | – | 91.5% | 105% | 105% | 102%
CC(=O)N1N=C(c2ccc(Nc3nc(Nc4ccc(Cl)cc4)nc(Nc4ccc(Cl)cc4)n3)cc2)CC1c1ccco1 (centres undefined) | 77.7% | 97% | 90.3% | 85.6% | 110% | – | 86.8% | 107% | 92.4% | 66%
COC(C(=O)[C@@H](O)[C@@H](C)O)[C@@H]1Cc2cc3cc(O[C@H]4C[C@@H](O[C@H]5C[C@@H](O)[C@H](O)C(C)O5)[C@H](O)C(C)O4)cc(O)c3c(O)c2C(=O)[C@H]1O[C@H]1C[C@@H](O[C@H]2C[C@@H](O[C@H]3C[C@@H](OC)[C@H](O)C(C)O3)[C@@H](O)C(C)O2)[C@H](O)C(C)O1 (some centres undefined) | 33.2% | 68.4% | 33% | 64.5% | 59.5% | 53.6% | 73.5% | -5.04% (active) | 68.9% | 48.2%
O=C(Nc1nc2ccc(F)cc2s1)c1cccnc1Nc1ccc(Cl)cc1 | 54.4% | 9.81% (active) | 17.9% | 56.2% | 27.4% | – | 20.2% | 17.9% | 5.11% (active) | 16.6%
O=S(=O)(NCCNc1cc(-c2c(-c3cccc(O)c3)nc3sccn23)ccn1)c1ccc(C(F)(F)F)cc1 | 43.9% | 35.7% | 35.6% | -71.8% (active) | 67.9% | – | 29.3% | 40.2% | 25.4% | 9.21% (active)
COc1cc(CNS(=O)(=O)c2ccc(C)cc2)ccc1OCc1cn(-c2ccc(Br)cc2)nn1 | 104% | 93.1% | 105% | 69.3% | 112% | 98.4% | 91.6% | 70.6% | 90.4% | 101%
O=C1/C(=C/c2ccc(Cl)cc2)COc2ccc(O)cc21 | 101% | 95.5% | 69% | 53.1% | 100% | – | 70.8% | 100% | -5.84% (active) | 14.8%
CN(C)CCCn1c2c(c3ncccc3c1=O)C(=O)c1ccccc1-2 | 81.8% | 81.7% | 34.7% | 32% | 52.3% | – | 52.7% | 57.5% | 50.4% | 17.3%
Oc1ccc(CCn2c(O)c(/C=C3\CN=c4ccccc4=N3)sc2=S)cc1 | 91.5% | 80.8% | 47.5% | 28.9% | 30.8% | – | 34.3% | 37.3% | 7.79% (active) | 35.9%
CC(C)=CCC[C@](C)(O)[C@H]1CC[C@]2(C)[C@@H]1CC[C@@H]1[C@@]3(C)Cc4nccnc4C(C)(C)[C@@H]3CC[C@]12C | 82.7% | 70.6% | 72.3% | 79.9% | 94.9% | – | 70.2% | 91.4% | 68.4% | 66.7%
Cc1cc(Cl)ccc1Nc1nc(C(F)(F)F)ccc1C(=O)N/N=C/c1ccc([N+](=O)[O-])cc1 | -33.5% (active) | -8.42% (active) | 4.6% (active) | -27.1% (active) | -8.71% (active) | -22.9% (active) | 2.14% (active) | 88.9% | -12.9% (active) | -5.84% (active)
CCOC(=O)C(=Cc1cccc(Br)c1)C(=O)OCC | 31.7% | 61.1% | 34.8% | 52.4% | 58.5% | – | 59.4% | 95.1% | 11.7% | –
C#CCOc1cccc(Nc2ncnc3ccc(NC(=O)CCl)cc23)c1 | -47.9% (active) | -45.2% (active) | -24.7% (active) | -87.8% (active) | -60.8% (active) | – | 1.72% (active) | -2.12% (active) | -56.9% (active) | -25.1% (active)

— PubChem BioAssay (NCI)
